# Data: PubChem BioAssay AID1645882 (National Center for Advancing Translational Sciences (NCATS), 2021)
# Where “and” joins values, the source holds several entries; their conditions need not be identical. Identical values can stand only once. The whole screen tested about 16,000 compounds, of which about 120 (0.75%) were called active. Another 4% or so got no clear call; they are omitted. Calls follow the shape of the dose curve; as a rule, active = well fitted inhibition curve with a large enough effect; inconclusive = small, poorly fitted or top-dose-only effect; inactive = no such curve, though single readings can be large or run the other way. Shown is part of a subset that was picked to be rich in actives. A structure can be active in one record and inactive in another.
# Target: Rap guanine nucleotide exchange factor 3 (Homo sapiens) (UniProt O95398)
# Sequence (O95398 whole entry, looked up): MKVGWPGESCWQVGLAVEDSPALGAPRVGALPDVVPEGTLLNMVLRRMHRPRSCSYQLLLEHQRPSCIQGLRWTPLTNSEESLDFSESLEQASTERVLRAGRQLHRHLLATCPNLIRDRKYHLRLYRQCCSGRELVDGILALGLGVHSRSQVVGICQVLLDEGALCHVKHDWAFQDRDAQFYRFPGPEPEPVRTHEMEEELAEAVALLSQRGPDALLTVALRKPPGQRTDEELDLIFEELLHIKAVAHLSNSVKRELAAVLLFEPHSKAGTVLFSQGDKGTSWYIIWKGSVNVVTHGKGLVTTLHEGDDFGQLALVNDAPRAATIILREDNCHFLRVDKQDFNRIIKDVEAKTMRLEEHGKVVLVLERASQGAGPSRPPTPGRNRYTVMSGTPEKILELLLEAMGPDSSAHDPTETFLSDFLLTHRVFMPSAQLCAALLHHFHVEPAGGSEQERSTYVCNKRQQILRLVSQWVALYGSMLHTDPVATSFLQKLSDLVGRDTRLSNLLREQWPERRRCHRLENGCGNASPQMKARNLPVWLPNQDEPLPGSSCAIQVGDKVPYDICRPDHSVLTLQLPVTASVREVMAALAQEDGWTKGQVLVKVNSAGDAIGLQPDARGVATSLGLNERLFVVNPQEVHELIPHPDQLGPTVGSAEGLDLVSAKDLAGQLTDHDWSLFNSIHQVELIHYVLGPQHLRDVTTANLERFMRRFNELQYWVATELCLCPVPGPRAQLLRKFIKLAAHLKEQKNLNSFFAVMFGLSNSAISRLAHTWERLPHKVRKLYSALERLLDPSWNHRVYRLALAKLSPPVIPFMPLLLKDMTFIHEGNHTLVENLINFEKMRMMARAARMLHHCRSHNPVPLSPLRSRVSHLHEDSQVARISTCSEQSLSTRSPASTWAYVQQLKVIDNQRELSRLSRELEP
# Test: Validation qHTS for antagonist of cAMP-regulated guanine nucleotide exchange factor 3 (EPAC1); also: nearly all actives have a fitted effect of over 75% in size;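 as to activity change, negative = inhibition: plate controls were DMSO for no effect and ATA control for full effect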
# Conditions: EPAC1 Rap1B-BODIPY-GDP exchange, fluorescence; series mostly up to 150 µM; activity change, negative = inhibition: at the top concentration
# In short: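 Nucleotide exchange followed as fluorescence loss when BODIPY-GDP leaves Rap1B (480 nm excitation, 540 nm emission), read at 5 min intervals over 30 min. Reaction: 100 nM EPAC1, 250 nM RAP1B-BODIPY-GDP, 50 uM GDP; ATA and DMSO define normalization.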
# Potency is read from the fitted curve at half-maximal effect.
SMILES,"activity change, negative = inhibition",Potency
CC(NNC(=O)c1ccccc1)c1ccccc1 (stereo not given),13.5% (inactive),
COc1ccc(C(=O)C[n+]2ccccc2Cl)cc1,7.36% (inactive),
NC1=NC2C(N=C(Br)N2[C@@H]2O[C@H]3COP(=O)(O)O[C@@H]3[C@@H]2O)C(=O)N1 (stereo not given in full),-7.02% [at 201 µM] (inactive),
Cc1ccccc1C1(CC(=O)N2CC3(C)CC2CC(C)(C)C3)CC(=O)N(Cc2cccnc2)C1=O (stereo not given),-2.13% (inactive),
OC1(c2cccnc2)CCN(Cc2ccc3c(c2)CN(Cc2cc4ccccc4s2)CCO3)CC1,-8.5% (inactive),
COc1cccc(CN2Cc3cccc4c3[C@H](C=CC4)CC2=O)c1,-0.201% (inactive),
C=CC(C)(C)c1[nH]c2ccccc2c1C1=C(O)C(=O)C(c2c[nH]c3c(CC=C(C)C)cccc23)=C(O)C1=O,,56.2 µM (active)
CC(=O)c1ccc2oc3ccccc3c(=O)c2c1,-1.3% (inactive),
C/C(N[C@@H]1CSCC1O)=C1/C(=O)CC2[C@@H]1C2(C)C (stereo not given in full),8.88% (inactive),
COc1ccc2c3c1O[C@H]1C[C@H](O)C=C[C@@]31CCN(C)C2,,inactive
O=C(Cn1cccn1)N1CCOc2c(cc(-c3ncc(C(F)(F)F)cc3Cl)cc2OCC2CCCO2)C1 (stereo not given),24.5% (inactive),
O=S(=O)(NCc1nc(N2CCCC2)c2cc(Cl)ccc2n1)c1ccccc1OC(F)(F)F,-4.38% (inactive),
Cc1ccc2c(/C=C/c3ccc(N(C)C)cc3)ccnc2c1C,0.259% (inactive),
CC(=O)N[C@@H](CSC/C=C(\C)CC/C=C(\C)CC/C=C(\C)CCC=C(C)C)C(=O)O,32.8% [at 15.3 µM] (inactive),56.2 µM (active)
Cc1cnc(-n2ncc(C(=O)NCCN3CCOCC3)c2C2CC2)nc1-c1cccs1,5.26% (inactive),
O=c1c(-c2ccccc2)nc2cnc(Oc3cccc(Cl)c3)nc2n1C[C@H]1CCCO1,12.9% (inactive),
Cc1c(C)c2c(c(C)c1O)CCC(C)(CCCC(C)CCCC(C)CCCC(C)C)O2 (stereo not given),-7.36% (inactive),
COc1cc(=O)n2c(c1C(=O)N(C)Cc1nonc1C)CCN(Cc1ccsc1)CC2,11.6% (inactive),
CCCCC/C=C\C/C=C\C/C=C\C/C=C\CCCC(=O)O,,70.8 µM (active) and inactive
Cc1nc(N=Nc2ccc(S(=O)(=O)O)cc2S(=O)(=O)O)c(COP(=O)(O)O)c(C=O)c1O,,inactive and 12.6 µM (active)
O=C(Nc1ccc(C(=O)Nc2ccc(C(=O)Nc3ccc(S(=O)(=O)O)c4cc(S(=O)(=O)O)cc(S(=O)(=O)O)c34)cc2)cc1)Nc1ccc(C(=O)Nc2ccc(C(=O)Nc3ccc(S(=O)(=O)O)c4cc(S(=O)(=O)O)cc(S(=O)(=O)O)c34)cc2)cc1,,39.8 µM (active) and 8.91 µM (active)
COC(=O)N1CCC[C@@]2(CCN(Cc3nccs3)C2)C1,31.6% (inactive),
Cc1ccc(CN2C[C@H](Sc3ccccn3)C[C@H]2C(=O)Nc2ccc3sc(C)nc3c2)c(C)c1,2.23% (inactive),
COc1cccc(Nc2ncc3nc(-c4ccccc4)c(=O)n(Cc4cccs4)c3n2)c1,18.4% (inactive),

SMILES,"activity change, negative = inhibition",Potency
CC(C)=CCc1c2c(c(O)c3c(=O)c(O)c(-c4ccccc4)oc13)C=CC(C)(C)O2,13.9% (inactive),
COc1ccc(CNc2ncnc3ccc(-c4ccc(N(C)C)cc4)cc23)c(OC)c1,-8.56% (inactive),
CCOc1nc2cccc(C(=O)O)c2n1Cc1ccc(-c2ccccc2-c2nn[nH]n2)cc1,9.91% (inactive),
Oc1c(Cl)cc(Cl)cc1Sc1cc(Cl)cc(Cl)c1O,,79.4 µM (active)
CC(C)(O)c1ccccc1CC[C@@H](SCC1(CC(=O)O)CC1)c1cccc(/C=C/c2ccc3ccc(Cl)cc3n2)c1,,79.4 µM (active)
O=C(c1cccnc1)C1CCCN(Cc2ccc3c(c2)CN(C(=O)c2cccc(Cl)c2)CCO3)C1 (stereo not given),15.7% (inactive),
O=C1CCC(=O)N1CO,,inactive
CO[C@@H]1[C@@H](O[C@@H]2O[C@H](C)[C@@H](O[C@H]3C[C@@](C)(O)[C@@H](O)[C@H](C)O3)[C@H](N(C)C)[C@H]2O)[C@@H](CC=O)C[C@@H](C)[C@@H](O[C@@H]2CC[C@H](N(C)C)[C@@H](C)O2)/C=C/C=C/C[C@@H](C)OC(=O)C[C@H]1OC(C)=O,,inactive
CC1(C)CC2/C(CO)=C/C=C/[C@](C)(O)CC[C@]21O (stereo not given in full),8.31% (inactive),
CC1CC[C@@]2(C(=O)O)CC[C@]3(C)C(=CCC4[C@@]5(C)CCC(O)C(C)(C)C5CC[C@@]43C)C2C1C (stereo not given in full),4.6% (inactive),
CCCCCCCCCCC/C=C\C/C=C\CCCC(=O)O,-8.31% [at 15.3 µM] (inactive),
O=C1Nc2ccc(I)cc2/C1=C/c1cc(Br)c(O)c(Br)c1,,89.1 µM (active) and 79.4 µM (active) and inactive
Cc1ncc2c(c1CNC(=O)c1ccsc1)CCN(C(=O)c1c(F)cccc1Cl)C2,8.26% (inactive),
Cc1ccc2c(c1)C(=O)[C@@]1(O)CCN(c3ccccc3)C1=N2,-6.6% (inactive),
Cn1c(=O)c(-c2ccccc2)nc2cnc(Nc3ccccc3)nc21,19.1% (inactive),
COc1cccc(Cn2c(=O)c(-c3ccc(F)c(F)c3)nc3cncnc32)c1,-1.99% (inactive),
Nc1ncnc2c1nc(Br)n2[C@H]1O[C@H]2COP(=O)(O)O[C@H]2[C@@H]1O,,2.51 µM (active)
CCCCCCCCCCCCN1[C@@H](CC(=O)OC)c2cc(C(F)(F)F)ccc2S1(=O)=O,-0.938% (inactive),
CN(C)c1ccc(/C=C/c2ccnc3c2ccc2ccccc23)cc1,26.6% (inactive),
CCCCCCCC/C=C\C/C=C\C/C=C\CCCC(=O)O,9.96% [at 15.3 µM] (inactive),
CCCCC(CC)COC(=O)c1ccccc1O (stereo not given),24.3% (inactive),
CC(C)C[C@@H](CO)N1CCN(CCc2ccccc2)CCC1=O,0.539% (inactive),
C=C1c2c(Cl)ccc(O)c2C(O)=C2C(=O)[C@]3(O)C(O)=C(C(N)=O)C(=O)C(N(C)C)C3C(O)C12 (stereo not given in full),-0.56% (inactive),
CC1(C)S[C@@H]2[C@H](NC(=O)C(N)c3ccccc3)C(=O)N2[C@H]1C(=O)OC1OC(=O)c2ccccc21 (stereo not given in full),8.83% [at 75.8 µM] (inactive),

SMILES,"activity change, negative = inhibition",Potency
CCC(C(=O)NC(N)=O)c1ccccc1 (stereo not given),5.14% (inactive),
O=S1(=O)CCO[C@H]2CCCC[C@@H]2N1Cc1ccccc1Br,-3.34% (inactive),
O=c1c(O)c(-c2ccccc2)oc2cc(O)cc(O)c12,6.31% (inactive),
CCn1nc(C)cc1C(=O)N1CCC2(CC1)c1ccccc1[C@@H](NC(=O)c1cccnc1)[C@@H]2O,13% (inactive),
C[C@H](CC[C@@H]1OC1(C)C)C1CC[C@H]2[C@@H]3CC=C4C[C@@H](O)CC[C@]4(C)[C@H]3CC[C@]12C (stereo not given in full),14.3% (inactive),
CCCN1CCC(=O)N([C@H](CO)Cc2ccccc2)CC1,7.95% (inactive),
Clc1ccc2ncnc(NCc3ccc4c(c3)OCO4)c2c1,14.1% [at 201 µM] (inactive),
Cc1cc(C(=O)NCc2nc(-c3ccccc3NC(=O)C3CCCO3)oc2C)nc(C)n1 (stereo not given),3.75% (inactive),
O=C1C=CC2=C3c4cc(O)c(O)cc4CC3(O)COC2=C1O (stereo not given),,56.2 µM (active) and 25.1 µM (active)
CCCCCCCCCCCCN1[C@@H](CC(=O)O)c2cc(C(F)(F)F)ccc2S1(=O)=O,,89.1 µM (active)
CC(O)c1nc2ccccc2[nH]1 (stereo not given),5.07% (inactive),
CC1CC[C@@]2(C(=O)O)CCC3(C)C(=CCC4[C@]5(C)CC(O)C(O)[C@](C)(CO)C5C(O)C[C@@]43C)C2C1C (stereo not given in full),-17.8% (inactive),
CC(Oc1ccccc1)C(=O)NCC1Cc2cc(F)cc(-c3ccccn3)c2O1 (stereo not given),0.154% (inactive),
C=C1c2cccc(O)c2C(O)=C2C(=O)[C@]3(O)C(O)=C(C(N)=O)C(=O)[C@@H](N(C)C)[C@@H]3[C@@H](O)[C@H]12,,31.6 µM (active)
O=C(Nc1cccc(F)c1)N1CC[C@@]2(CCCN(C(=O)c3ccco3)C2)C1,21% (inactive),
Cc1nc(NCc2cccc3c2OCO3)sc1-c1ccn(CC2CCCN(C)C2)n1 (stereo not given),11.6% (inactive),
Cc1cc2c(cc1C)N[C@]1(C[C@H]3CCCC(=O)N4CC[C@@H](C1)[C@@H]34)C(=NCc1ccccc1)N2,9.18% (inactive),
CN1[C@@H]2CCC[C@@H]1CC(NC(=O)c1nn(C)c3ccccc13)C2 (stereo not given in full),27.2% (inactive),
CC(=O)[C@H](CC(C)C)NC(=O)[C@@H](CC(C)C)NC(=O)[C@H](CC(C)C)NC(=O)OCc1ccccc1,-12.2% (inactive),
CC(=O)CC/C=C(\C)CC/C=C(\C)CC/C=C(\C)CCC=C(C)C,24.4% (inactive),
CN1CCN(CCCN2c3ccccc3Sc3ccccc32)CC1,26.3% (inactive),
Cc1cccc(C(=O)NCc2nc(-c3cccc(NC(=O)C4CCCN(C)C4)c3)oc2C)n1 (stereo not given),12.9% (inactive),
COC(=O)c1ccc(-c2cccc3c2OC(CNC(=O)c2ccc4c(c2)OCCO4)C3)nc1 (stereo not given),7.71% (inactive),
COc1cc(=O)n2c(c1C(=O)N(C)Cc1ccsc1)CCN(Cc1c(C)nc3sccn13)CC2,6.92% (inactive),

SMILES,"activity change, negative = inhibition",Potency
COc1cc(C)c(CN2C[C@H](Sc3ccccn3)C[C@H]2C(=O)N(C)C)cc1C,-9.09% (inactive),
COC(=O)C[C@](O)(CCCC(C)(C)O)C(=O)O[C@@H]1C(OC)=CC23CCCN2CCc2cc4c(cc2[C@H]13)OCO4 (stereo not given in full),23.6% (inactive),
COc1cc([C@@H]2c3cc4c(cc3C(OC3OC5COC(C)OC5C(O)C3O)C3COC(=O)[C@@H]32)OCO4)cc(OC)c1O (stereo not given in full),11.4% (inactive),
Nc1ncnc2c1nc(Br)n2C1CC(O)C(CO)O1 (stereo not given),22.2% (inactive),
COc1cc(N)c(N)cc1OC,22.6% (inactive),
O=C(O)/C=C/c1ccc2c(c1)S(=O)(=O)N(C1CCCC1)[C@H]2CC(=O)O,-10.5% (inactive),
CCN(CC)CCOc1ccccc1OC,3.14% (inactive),
COc1ccc(N2C(=O)[C@@H]3C[C@H]2CN3Cc2cccn2-c2ccc(Cl)cn2)c(C)c1,12.9% (inactive),
C1=C(c2ccc3c(c2)CN(Cc2cccn2-c2ncccn2)CCO3)Cc2ccccc21,0.475% (inactive),
O=c1oc2c(O)c(O)cc3c(=O)oc4c(O)c(O)cc1c4c23,,inactive and 25.1 µM (active)
O=S(=O)(O)c1cc(I)c(O)c2ncccc12,15.7% (inactive),
CC1(COc2ccc(C[C@H]3SC(=O)NC3=O)cc2)CCCCC1,,89.1 µM (active)
Cc1cc(N)c2cc(NC(=O)Nc3ccc4nc(C)cc(N)c4c3)ccc2n1,,28.2 µM (active)
CC(=O)Oc1c2c(c3c(c1CC=C(C)C)O[C@@]14C(=CC5CC1C(C)(C)OC4(C/C=C(\C)C(=O)O)C5=O)C3=O)OC(C)(CCC=C(C)C)C=C2 (stereo not given in full),,89.1 µM (active)
CCCCCCCCCCCCC(O)C(=O)O (stereo not given),-12.9% [at 15.3 µM] (inactive),
N#C/C(=C\c1ccc(O)c(O)c1)C(=O)c1ccc(O)c(O)c1,-6.35% [at 75.8 µM] (inactive),
O=c1c(O)c(-c2ccc(O)c(O)c2)oc2cc(O)cc(O)c12,,inactive and 79.4 µM (active)
CO[C@H]1C=CO[C@@]2(C)Oc3c(C)c(O)c4c(O)c(c(C=NN5CCN(C)CC5)c(O)c4c3C2=O)NC(=O)C(C)=CC=C[C@H](C)[C@H](O)[C@@H](C)[C@@H](O)[C@@H](C)[C@H](OC(C)=O)[C@H]1C,11% [at 39.6 µM] (inactive),
Nc1ncnc2c1nc(Cl)n2C1OC(CO)C(O)C1O (stereo not given),19.2% (inactive),
O=C(Nc1cccc(C(=O)Nc2ccc(S(=O)(=O)O)c3cc(S(=O)(=O)O)cc(S(=O)(=O)O)c23)c1)Nc1cccc(C(=O)Nc2ccc(S(=O)(=O)O)c3cc(S(=O)(=O)O)cc(S(=O)(=O)O)c23)c1,,25.1 µM (active)
COc1cc2c(cc1OC)C1C(=O)c3ccc4c(c3OC1CO2)C=CC(C)(C)O4 (stereo not given),-27.3% (inactive),
O=C(Nc1ccc(C(=O)O)c(O)c1)c1ccccc1,,inactive
